Each structure is given as a SMILES string. Compounds without any hit were thinned out: in the full panel of roughly 79,000, 15% have a hit. Values without a mark were called inactive. The source made the active and inactive calls. Rule as the data show it: active = growth inhibition above about 70%; inactive = the rest.

A short description of assay [1]: NCI Yeast Anticancer Drug Screen. Data for the rad50 strain (AID 155).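 Also: 0% = growth of vehicle-only cultures of the same strain.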 Conditions: S. cerevisiae rad50 strain growth inhibition, active compounds read high. The gist of the method:
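Compounds were tested on a yeast strain with an engineered DNA damage repair alteration; the reported value is growth inhibition normalised to vehicle treatment.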

A short description of assay [2]: NCI Yeast Anticancer Drug Screen. Data for the mec2-1 strain (AID 157). To be noted: S. cerevisiae mec2-1 strain, active compounds read high. The gist of the method:
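Strain: mec2-1 (DNA repair/cell cycle alteration). Compound exposure, then growth measured; inhibition expressed relative to vehicle.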

The nature of assay [3]: NCI Yeast Anticancer Drug Screen. Data for the sgs1 mgt1 strain (AID 161).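 Also: 0% = growth of cultures given vehicle only.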 Conditions: S. cerevisiae sgs1 mgt1 strain, active compounds read high. The gist of the method: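 Inhibition of yeast growth, normalised to vehicle-treated controls, is reported for a strain bearing genetic alterations in DNA damage repair.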
A short description of assay [4]: NCI Yeast Anticancer Drug Screen. Data for the cln2 rad14 strain (AID 165).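 Also: 0% = growth equal to vehicle treated cultures.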 Conditions: S. cerevisiae cln2 rad14 strain, active compounds read high. The gist of the method: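 Compounds are applied to the cln2 rad14 yeast strain, and growth is then compared with that of vehicle-treated cultures to give inhibition.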
Assay [5] is described as follows: NCI Yeast Anticancer Drug Screen. Data for the bub3 strain (AID 167). Conditions: S. cerevisiae bub3 mutant strain, active compounds read high. The gist of the method:
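Growth of a checkpoint-deficient yeast mutant is measured after compound exposure. Values represent inhibition relative to vehicle.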

A short description of assay [6]: NCI Yeast Anticancer Drug Screen. Data for the mlh1 rad18 strain (AID 175). To be noted: S. cerevisiae mlh1 rad18 strain growth inhibition, active compounds read high. The gist of the method:
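Read-out is yeast growth inhibition, calculated against vehicle-only controls. The compound was applied to a strain engineered with DNA damage repair alterations.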

The mark [7] stands for this setting: at 5.0 µM (retest, dose inferred, filed as 0.5).
Where [8] appears, read: at 50.0 µM (retest, dose inferred, filed as 5.0).

As to `Nc1ccc(C(=O)/C=C/c2ccccc2)cc1`, the growth inhibition is 6% in assay [1] (setting [7]); 57% in assay [1] (setting [8]); 67.8% in assay [1] (at 50.0 µM); 12% in assay [2] (setting [7]); 58% in assay [2] (setting [8]); 85.3% (active) in assay [2] (at 50.0 µM). For the same molecule, the growth inhibition in assay [3] (setting [7]) was 11%; in assay [3] (setting [8]), 75% (active); in assay [3] (at 50.0 µM), 78.1% (active); in assay [4] (setting [7]), 4%; in assay [4] (setting [8]), 21%; in assay [4] (at 50.0 µM), 8.95%. The growth inhibition is 5% in assay [5] (setting [7]); 81% (active) in assay [5] (setting [8]); 94.5% (active) in assay [5] (at 50.0 µM); 4% in assay [6] (setting [7]); 53% in assay [6] (setting [8]); 96.3% (active) in assay [6] (at 50.0 µM).

Consider `COc1cc(N(CCC#N)CCC#N)ccc1/C(N=Nc1ccc(C(=O)O)cc1)=N/NC(=O)c1cc(Br)ccc1O`, for which the growth inhibition in assay [1] (setting [7]) is 9%; in assay [1] (setting [8]), 26%; in assay [1] (at 50.0 µM) it was 74.8% (active); in assay [2] (setting [7]) it was 12%; in assay [2] (setting [8]), 24%; in assay [2] (at 50.0 µM), 62.1%. The growth inhibition is -13% in assay [3] (setting [7]); 20% in assay [3] (setting [8]); 25.7% in assay [3] (at 50.0 µM); 6% in assay [4] (setting [7]); 12% in assay [4] (setting [8]); 34% in assay [4] (at 50.0 µM). In addition, the growth inhibition in assay [5] (setting [7]) is 14%; in assay [5] (setting [8]), 40%; in assay [5] (at 50.0 µM), 59.2%; in assay [6] (setting [7]), 8%; in assay [6] (setting [8]), 21%; in assay [6] (at 50.0 µM), 50.3%.

As for `CCCCCCCCCCCCCCCC[N+]1(C)CCCC1c1cccnc1` (centres undefined), the growth inhibition in assay [1] (setting [7]) is 93% (active); in assay [1] (setting [8]), 99% (active); in assay [1] (at 50.0 µM), 14.3%; in assay [2] (setting [7]), 90% (active); in assay [2] (setting [8]) it was 99% (active); in assay [2] (at 50.0 µM), 55.5%. Besides, the growth inhibition in assay [3] (setting [7]) was 99% (active); in assay [3] (setting [8]), 99% (active); in assay [3] (at 50.0 µM) it was 40.8%; in assay [4] (setting [7]) it was 70% (active); in assay [4] (setting [8]) it was 99% (active); in assay [4] (at 50.0 µM), 1.5%. For the same molecule, the growth inhibition was 96% (active) in assay [5] (setting [7]); 99% (active) in assay [5] (setting [8]); 99% (active) in assay [5] (at 50.0 µM); 89% (active) in assay [6] (setting [7]); 99% (active) in assay [6] (setting [8]); 68.8% in assay [6] (at 50.0 µM).

The values above are taken from PubChem BioAssay (NCI).
